Screening results from PubChem BioAssay.
PP5 primary: blocks human protein phosphatase 5 activity. P53041. 320,000 tested, 0.18% active. inhibition, % at 6.7 µM. purified PP5c, OMFP substrate fluorescence;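 active means inhibition above the campaign's mean inhibition across all tested compounds plus 3 SD, cut at about 9.5% in these data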
Target sequence (P53041 whole entry, looked up): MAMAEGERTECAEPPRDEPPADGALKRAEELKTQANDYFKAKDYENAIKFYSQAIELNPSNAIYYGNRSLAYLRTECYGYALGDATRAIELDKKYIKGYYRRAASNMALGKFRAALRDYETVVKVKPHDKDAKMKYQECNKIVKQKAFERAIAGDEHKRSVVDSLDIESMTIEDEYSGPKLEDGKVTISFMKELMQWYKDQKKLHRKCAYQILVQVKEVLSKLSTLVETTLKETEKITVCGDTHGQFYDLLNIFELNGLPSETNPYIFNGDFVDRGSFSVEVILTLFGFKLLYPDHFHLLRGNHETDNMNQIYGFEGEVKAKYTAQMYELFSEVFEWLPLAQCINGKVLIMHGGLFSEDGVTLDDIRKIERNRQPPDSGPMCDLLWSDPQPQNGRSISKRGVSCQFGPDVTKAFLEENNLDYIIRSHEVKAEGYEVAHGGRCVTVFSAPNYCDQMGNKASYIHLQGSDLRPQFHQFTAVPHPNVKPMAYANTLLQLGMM
LYPLA2 inh: counter-screen for PME1 inhibitors: inhibitors of human LYPLA2; O95372; recombinant LYPLA2, FP-Rh probe fluorescence polarization; inhibition, % at 5.9 µM; 320,000 tested, 0.38% active;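 active means inhibition above the screen-wide mean plus 3 SD, limit set per campaign, cut at about 26% in these data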
LYPLA1 counter: LYPLA1 (human) inhibition in PME1 counter-screen; recombinant LYPLA1, FP-Rh probe fluorescence polarization; 320,000 tested, 0.16% active; O75608; inhibition, % at 5.9 µM;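 active means inhibition above the mean of all tested compounds plus 3 SD, set per campaign, cut at about 14% in these data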;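 further: inhibitors block serine hydrolase probe labeling of LYPLA1 so polarization falls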
PP1 counter: blocks human PP1-alpha phosphatase, a PP5 counter-screen. purified PP1alpha, OMFP fluorescence. inhibition, % at 6.7 µM. 320,000 tested, 0.9% active;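 active means inhibition above the mean inhibition of all tested compounds plus 3 SD, computed separately for each screening campaign, cut at about 15% in these data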
Fam108B inh: counter-screen for RBBP9 inhibitors: inhibitors of mouse Fam108B; recombinant Fam108B, FP-Rh probe fluorescence polarization; inhibition, % at 9.51 µM; 300,000 tested, 0.33% active; AID 1947;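 active means inhibition above the screen mean inhibition plus 3 SD, computed separately per campaign, cut at about 18% in these data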;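 further: inhibitors lower polarization as less probe binds the enzyme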
PME-1 inh: blocks human protein phosphatase methylesterase 1. 320,000 tested, 0.53% active. inhibition, % at 5.9 µM. recombinant PME-1, FP-Rh probe fluorescence polarization. Q9Y570. AID 2130;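 active means inhibition above the campaign mean of all compounds plus 3 SD, cut at about 26% in these data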;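 further: competitive labeling of PME-1 active site by serine hydrolase directed probe; inhibitors block probe labeling so polarization falls and inhibition rises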
Hits are given with their value; – = inactive; · = no result shown. Rows were chosen to be rich in hits. Some 1.8% of all compounds tested hit in one or more screens of this group.

SMILES	PP5 primary	LYPLA2 inh	LYPLA1 counter	PP1 counter	Fam108B inh	PME-1 inh
CCCOc1ccc([C@@H]2C3CN(C(=O)OCC)CC=C3C(C#N)=C(N)C2(C#N)C#N)cc1OC (stereo partly specified)	–	–	–	–	–	48
CCN(CC(=O)NCc1ccc(Cl)cc1)C(=O)CCc1ccccc1	–	–	–	–	–	–
OC(CNCCC1C=Nc2ccccc21)Cn1c2ccc(Cl)cc2c2cc(Cl)ccc21 (stereo unspecified)	–	–	–	17	–	–
Cn1c(/C=C/c2ccc(Cl)cc2)c([N+](=O)[O-])c(=O)n(C)c1=O	–	–	–	–	–	–
O=C(Nc1ccc([N+](=O)[O-])cc1)Nc1ccc(OC(F)F)c(Cl)c1	–	–	–	17.5	–	–
CN(C)S(=O)(=O)c1ccc(N2CCCC2)c(C(=O)NC2CCC(O)CC2)c1 (stereo unspecified)	–	–	–	–	–	–
O=c1c2ccccc2nc(N/N=C/c2c(O)ccc3ccccc23)n1O	–	–	–	18	–	34
COc1ccc(N2CCN(S(=O)(=O)CCNC(=O)c3ccc4c(c3)OCO4)CC2)cc1	–	–	–	–	–	–
Oc1ccc(-c2cnc(-c3ccc(O)cc3)nc2)cc1	–	–	–	–	–	36
Cc1cc(-c2csc(NC(=O)c3ccc(=O)n(C)n3)n2)c(C)n1CC1CCCO1 (stereo unspecified)	–	–	–	16	–	–
CCc1nnc(NC(=O)c2sc3nc4cc(C)ccc4cc3c2N)s1	–	–	–	–	–	32.0
O=c1[nH]c(Nc2ccccc2Cl)cc2ccccc12	–	–	–	–	–	–
CCCCC1=CC2=CC(=O)C(C)(OC(=O)c3cnc4ccccc4n3)C(=O)C2=CO1 (stereo unspecified)	–	–	23.1	–	18.9	30.7
Cc1ccc2nc(N(CCCN(C)C)C(=O)c3cc(-c4cccs4)nc4ccccc34)sc2c1	–	–	–	17	–	–
Cc1ccccc1OCC(=O)Nc1nc(-c2ccncc2)cs1	–	–	–	–	·	–
Oc1ccc(/C=C/c2ccc3cccc(O)c3n2)cc1Br	–	–	–	–	–	31
CCCCn1c(N)c(N(CC(C)C)C(=O)c2c(-c3ccccc3)noc2C)c(=O)[nH]c1=O	–	–	–	–	·	–
O=C(O)c1cccc(NC(=O)c2cn(-c3ccccc3)nc2-c2cc3ccccc3o2)c1	–	–	–	16.1	–	–
COc1cccc(C2C(C(=O)c3cc4ccccc4o3)=C(O)C(=O)N2c2cc(C)on2)c1 (stereo unspecified)	–	–	–	25	–	–
COC/C=C/C1=CC2=CC(=O)C(C)(OC(=O)c3cnc4ccccc4n3)C(=O)C2=CN1c1ccc(OC)cc1 (stereo unspecified)	–	–	–	17.6	–	–
Cc1ccccc1COc1ccc(/C(O)=C2/C(=O)C(=O)N(CCCn3ccnc3)C2c2ccco2)cc1 (stereo unspecified)	–	–	–	18	–	–
CC1CC(c2ccccc2)n2nc(NC(=O)CCc3ccccc3)nc2N1 (stereo unspecified)	–	–	–	18	–	–
COc1ccc(S(=O)(=O)N2CCCCCC2)cc1C(=O)NCCOc1ccc(C)cc1	–	–	–	–	–	28
Cc1cc(-c2csc(N)n2)c(C)n1CCC(C)C	–	–	–	16	–	–
O=C(CN1CCCc2ccccc21)Nc1cc(S(=O)(=O)N2CCCC2)ccc1Cl	–	–	–	–	·	73
O=C1CC(=C(c2ccccc2)c2ccccc2)C(=O)N1CCCN1CCN(c2cccc(Cl)c2)CC1	–	–	–	17	–	–
CC1CCN(CCn2c(=S)[nH]c3ccccc3c2=O)CC1	–	–	–	–	–	–
Cc1cnc(C(=O)OCC(=O)c2ccc(C3CCCCC3)cc2)cn1	–	–	–	–	–	–
